For one sequence, binding signal results are on record in publication PMC7862700, “An all-to-all approach to the identification of sequence-specific readers for epigenetic DNA modifications on cytosine”.

What all share (test): DAPPL (digital affinity profiling via proximity ligation, sequencing); 10 mM Tris-HCl pH 7.5, 50 mM NaCl, 1 mM DTT, 4% glycerol, room temperature, 30 min; GST-TFs on glutathione beads, 16-mer random dsDNA library, 0.1% formaldehyde crosslink after washing; high values mean tight binding
The target of assay [1] is T1, FLI1 (Homo sapiens, UniProt Q01543 1-452).
T1 sequence: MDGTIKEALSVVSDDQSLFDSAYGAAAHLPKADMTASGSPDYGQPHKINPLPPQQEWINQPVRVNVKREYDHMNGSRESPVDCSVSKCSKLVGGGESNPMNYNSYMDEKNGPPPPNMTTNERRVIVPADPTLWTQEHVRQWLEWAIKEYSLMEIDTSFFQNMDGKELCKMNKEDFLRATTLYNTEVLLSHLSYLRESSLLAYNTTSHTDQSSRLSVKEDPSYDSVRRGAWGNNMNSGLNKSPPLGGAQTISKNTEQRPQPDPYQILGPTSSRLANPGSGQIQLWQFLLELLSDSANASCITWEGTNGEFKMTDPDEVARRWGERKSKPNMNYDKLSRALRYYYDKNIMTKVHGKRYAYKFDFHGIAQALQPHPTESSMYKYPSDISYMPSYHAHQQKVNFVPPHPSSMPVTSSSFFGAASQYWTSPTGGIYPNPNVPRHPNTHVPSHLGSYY
To be noted: protein: recombinant; tags: N-terminal GST; dsDNA, one strand shown. In outline: (§1)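 Beads coated with glutathione captured GST-fused human transcription factors that had been expressed in yeast, and the factors were then given DNA barcodes and pooled with a tag-only sample. The pools were incubated with 200 nmole of a random double-stranded 16-mer DNA library in Tris/NaCl/DTT/glycerol buffer for 30 min at room temperature, washed, crosslinked with 0.1% formaldehyde and proximity-ligated with BsaI/T4 ligase at 37 °C for 1 h. PCR amplification and Illumina NextSeq500 sequencing came last. Binding signal is each hexamer's read frequency for a factor divided by its frequency for the tag-only sample.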

Assay [2] concerns the target T2, GABPA (Homo sapiens, UniProt Q06546 1-454).
T2 sequence: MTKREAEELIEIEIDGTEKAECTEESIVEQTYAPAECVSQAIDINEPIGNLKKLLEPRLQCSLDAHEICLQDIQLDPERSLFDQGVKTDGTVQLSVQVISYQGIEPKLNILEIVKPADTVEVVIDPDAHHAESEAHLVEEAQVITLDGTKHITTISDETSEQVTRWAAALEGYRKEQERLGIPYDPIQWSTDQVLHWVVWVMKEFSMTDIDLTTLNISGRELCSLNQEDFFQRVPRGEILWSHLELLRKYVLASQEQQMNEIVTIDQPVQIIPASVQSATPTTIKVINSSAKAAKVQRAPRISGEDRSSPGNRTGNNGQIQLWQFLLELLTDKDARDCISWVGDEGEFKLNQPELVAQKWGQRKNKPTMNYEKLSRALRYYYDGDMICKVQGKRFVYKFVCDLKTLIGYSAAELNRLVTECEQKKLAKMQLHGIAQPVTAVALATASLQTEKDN
To be noted: protein: recombinant; tags: N-terminal GST; dsDNA, one strand shown. In outline:
as §1

For assay [3], the target named is T3, ERG (Homo sapiens, UniProt P11308 1-479).
T3 sequence: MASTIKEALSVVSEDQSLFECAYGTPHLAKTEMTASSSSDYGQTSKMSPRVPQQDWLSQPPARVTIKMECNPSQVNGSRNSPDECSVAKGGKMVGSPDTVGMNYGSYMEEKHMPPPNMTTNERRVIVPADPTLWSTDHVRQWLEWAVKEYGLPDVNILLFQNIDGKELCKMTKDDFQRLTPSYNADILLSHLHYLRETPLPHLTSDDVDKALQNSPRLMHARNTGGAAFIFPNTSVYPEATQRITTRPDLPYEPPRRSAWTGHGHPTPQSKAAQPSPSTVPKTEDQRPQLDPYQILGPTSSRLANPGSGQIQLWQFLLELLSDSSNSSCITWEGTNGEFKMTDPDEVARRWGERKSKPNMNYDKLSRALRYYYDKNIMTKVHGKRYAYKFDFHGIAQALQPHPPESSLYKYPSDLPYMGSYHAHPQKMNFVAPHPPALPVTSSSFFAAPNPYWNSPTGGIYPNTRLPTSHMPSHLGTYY
Particulars: protein: recombinant; tags: N-terminal GST; dsDNA, one strand shown. In outline: as §1

In assay [4] the target is ELF1 (Homo sapiens, UniProt P32519 1-619). Particulars: protein: recombinant; tags: N-terminal GST; dsDNA, one strand shown. In outline:
as §1

Assay [5] has as its target T4, EHF (Homo sapiens, UniProt Q9NZC4 1-300).
T4 sequence: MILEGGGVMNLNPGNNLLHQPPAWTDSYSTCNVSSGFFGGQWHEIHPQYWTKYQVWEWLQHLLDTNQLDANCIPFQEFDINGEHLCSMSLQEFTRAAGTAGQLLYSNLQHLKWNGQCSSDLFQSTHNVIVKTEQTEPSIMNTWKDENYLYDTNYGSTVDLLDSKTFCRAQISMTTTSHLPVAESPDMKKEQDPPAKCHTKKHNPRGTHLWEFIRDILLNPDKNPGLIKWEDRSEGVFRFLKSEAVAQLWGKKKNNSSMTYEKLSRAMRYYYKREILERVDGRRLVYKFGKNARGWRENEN
To be noted: protein: recombinant; tags: N-terminal GST; dsDNA, one strand shown. The method in brief:
as §1

Assay [6] addresses SPI1 (Homo sapiens, UniProt P17947 1-270). Particulars: protein: recombinant; tags: N-terminal GST; dsDNA, one strand shown. The method in brief: as §1
The target in assay [7] is SPIB (Homo sapiens, UniProt Q01892 1-262). Particulars: protein: recombinant; tags: N-terminal GST; dsDNA, one strand shown. The method in brief: as §1
Sequence of SPIB (Q01892 whole entry): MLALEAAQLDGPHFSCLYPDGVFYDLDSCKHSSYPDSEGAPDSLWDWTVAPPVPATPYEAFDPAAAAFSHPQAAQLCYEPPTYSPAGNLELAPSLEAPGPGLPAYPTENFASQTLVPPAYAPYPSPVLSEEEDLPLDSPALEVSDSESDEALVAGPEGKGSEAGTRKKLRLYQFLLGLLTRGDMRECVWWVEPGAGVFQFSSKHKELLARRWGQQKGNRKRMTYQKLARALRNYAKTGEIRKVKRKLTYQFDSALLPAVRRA
The target of assay [8] is T5, FEV (Homo sapiens, UniProt Q99581 1-238).
T5 sequence: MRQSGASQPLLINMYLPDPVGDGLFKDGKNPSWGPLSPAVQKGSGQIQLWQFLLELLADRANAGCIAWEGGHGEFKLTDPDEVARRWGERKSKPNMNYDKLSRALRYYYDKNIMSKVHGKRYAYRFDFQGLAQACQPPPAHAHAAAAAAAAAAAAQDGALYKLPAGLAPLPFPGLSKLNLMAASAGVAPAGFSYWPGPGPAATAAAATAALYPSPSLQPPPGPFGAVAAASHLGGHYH
Particulars: protein: recombinant; tags: N-terminal GST; dsDNA, one strand shown. The method in brief:
as §1

Assay [9] concerns the target ETV5 (Homo sapiens, UniProt P41161 1-510). Particulars: protein: recombinant; tags: N-terminal GST; dsDNA, one strand shown. In outline: as §1
Assay [10] addresses HSF1 (Homo sapiens, UniProt Q00613 1-529). To be noted: protein: recombinant; tags: N-terminal GST; chain copies: 3; dsDNA, one strand shown. The method in brief: as §1
In assay [11] the target is T6, SPIC (Homo sapiens, UniProt Q8N5J4 1-248).
T6 sequence: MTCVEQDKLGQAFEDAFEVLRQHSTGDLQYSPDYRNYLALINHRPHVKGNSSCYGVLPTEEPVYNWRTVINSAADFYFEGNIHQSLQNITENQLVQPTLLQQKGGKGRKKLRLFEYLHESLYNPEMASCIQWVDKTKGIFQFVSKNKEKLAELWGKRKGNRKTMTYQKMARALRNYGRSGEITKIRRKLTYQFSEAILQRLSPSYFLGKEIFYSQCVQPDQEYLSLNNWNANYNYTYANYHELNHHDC
To be noted: protein: recombinant; tags: N-terminal GST; dsDNA, one strand shown. The method in brief:
as §1

Assay [12] deals with ELF4 (Homo sapiens, UniProt Q99607 1-663). To be noted: protein: recombinant; tags: N-terminal GST; dsDNA, one strand shown. The method in brief:
as §1

Assay [13] concerns the target T7, ELK4 (Homo sapiens, UniProt P28324-2 1-405).
T7 sequence: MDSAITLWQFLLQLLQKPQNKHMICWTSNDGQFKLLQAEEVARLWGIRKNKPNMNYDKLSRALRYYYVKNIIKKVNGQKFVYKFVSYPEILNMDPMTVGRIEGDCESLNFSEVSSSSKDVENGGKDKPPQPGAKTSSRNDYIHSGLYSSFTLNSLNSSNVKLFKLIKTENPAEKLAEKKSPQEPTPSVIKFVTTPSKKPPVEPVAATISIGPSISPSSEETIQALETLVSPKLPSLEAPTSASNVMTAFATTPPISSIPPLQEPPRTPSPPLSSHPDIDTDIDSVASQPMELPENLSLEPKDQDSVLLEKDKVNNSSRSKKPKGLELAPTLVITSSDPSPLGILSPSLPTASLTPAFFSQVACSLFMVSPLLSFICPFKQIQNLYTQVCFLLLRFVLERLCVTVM
Particulars: protein: recombinant; tags: N-terminal GST; dsDNA, one strand shown. The method in brief: as §1

Assay [14] has as its target T8, ETV2 (Homo sapiens, UniProt O00321 1-342).
T8 sequence: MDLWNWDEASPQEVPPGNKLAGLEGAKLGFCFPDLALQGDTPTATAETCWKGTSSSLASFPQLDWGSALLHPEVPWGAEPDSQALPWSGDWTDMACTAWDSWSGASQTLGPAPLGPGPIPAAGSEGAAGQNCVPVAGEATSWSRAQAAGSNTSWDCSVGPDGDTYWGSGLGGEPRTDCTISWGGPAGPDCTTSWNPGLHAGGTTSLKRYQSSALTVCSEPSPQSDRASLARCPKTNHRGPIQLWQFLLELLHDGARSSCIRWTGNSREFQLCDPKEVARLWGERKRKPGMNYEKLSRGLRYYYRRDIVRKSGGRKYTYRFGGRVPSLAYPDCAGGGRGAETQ
Particulars: protein: recombinant; tags: N-terminal GST; dsDNA, one strand shown. The method in brief: as §1

The target in assay [15] is T9, ELF3 (Homo sapiens, UniProt P78545 1-371).
T9 sequence: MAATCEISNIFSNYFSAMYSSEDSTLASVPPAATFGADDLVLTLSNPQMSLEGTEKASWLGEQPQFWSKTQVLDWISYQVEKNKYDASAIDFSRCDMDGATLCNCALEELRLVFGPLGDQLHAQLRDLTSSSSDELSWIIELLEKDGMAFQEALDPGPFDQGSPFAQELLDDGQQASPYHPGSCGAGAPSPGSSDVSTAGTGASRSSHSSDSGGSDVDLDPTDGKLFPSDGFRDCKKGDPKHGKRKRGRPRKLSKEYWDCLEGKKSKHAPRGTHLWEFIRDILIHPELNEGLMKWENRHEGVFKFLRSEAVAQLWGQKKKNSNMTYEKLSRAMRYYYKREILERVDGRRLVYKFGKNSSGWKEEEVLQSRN
To be noted: protein: recombinant; tags: N-terminal GST; dsDNA, one strand shown. In outline: as §1

Assay [16] has as its target ETV1 (Homo sapiens, UniProt P50549 1-477). Particulars: protein: recombinant; tags: N-terminal GST; dsDNA, one strand shown. In outline: as §1

Sequence of ELF1 (P32519 whole entry): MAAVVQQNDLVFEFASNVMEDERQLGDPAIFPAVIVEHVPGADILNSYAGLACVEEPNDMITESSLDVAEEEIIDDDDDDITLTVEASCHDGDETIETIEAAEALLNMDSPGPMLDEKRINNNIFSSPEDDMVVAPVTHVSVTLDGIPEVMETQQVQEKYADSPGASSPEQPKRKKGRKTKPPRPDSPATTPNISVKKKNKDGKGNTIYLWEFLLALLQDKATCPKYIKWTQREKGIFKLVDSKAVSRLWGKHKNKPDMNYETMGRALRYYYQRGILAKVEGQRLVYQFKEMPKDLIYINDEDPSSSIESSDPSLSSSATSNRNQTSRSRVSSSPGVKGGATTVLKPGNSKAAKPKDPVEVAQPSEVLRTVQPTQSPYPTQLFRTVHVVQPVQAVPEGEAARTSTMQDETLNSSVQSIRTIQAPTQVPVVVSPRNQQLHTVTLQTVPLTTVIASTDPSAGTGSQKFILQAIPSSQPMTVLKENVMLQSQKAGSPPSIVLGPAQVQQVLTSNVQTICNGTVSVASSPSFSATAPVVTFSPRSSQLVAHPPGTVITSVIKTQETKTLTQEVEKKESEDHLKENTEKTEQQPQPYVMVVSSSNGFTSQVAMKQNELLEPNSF
Sequence of ETV5 (P41161 whole entry): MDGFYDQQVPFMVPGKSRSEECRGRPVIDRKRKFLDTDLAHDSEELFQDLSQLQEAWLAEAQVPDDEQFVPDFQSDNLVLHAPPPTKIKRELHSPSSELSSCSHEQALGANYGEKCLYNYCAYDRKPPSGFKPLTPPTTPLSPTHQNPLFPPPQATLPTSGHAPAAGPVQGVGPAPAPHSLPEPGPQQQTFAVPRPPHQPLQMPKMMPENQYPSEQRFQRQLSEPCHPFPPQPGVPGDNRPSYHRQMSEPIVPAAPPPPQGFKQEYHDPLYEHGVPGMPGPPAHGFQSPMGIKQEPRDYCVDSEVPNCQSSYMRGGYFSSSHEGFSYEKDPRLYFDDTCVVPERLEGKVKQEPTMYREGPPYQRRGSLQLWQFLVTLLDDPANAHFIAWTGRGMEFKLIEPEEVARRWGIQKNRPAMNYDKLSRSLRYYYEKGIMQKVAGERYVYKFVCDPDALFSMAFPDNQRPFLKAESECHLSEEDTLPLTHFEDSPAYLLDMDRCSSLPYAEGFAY
Sequence of ELF4 (Q99607 whole entry): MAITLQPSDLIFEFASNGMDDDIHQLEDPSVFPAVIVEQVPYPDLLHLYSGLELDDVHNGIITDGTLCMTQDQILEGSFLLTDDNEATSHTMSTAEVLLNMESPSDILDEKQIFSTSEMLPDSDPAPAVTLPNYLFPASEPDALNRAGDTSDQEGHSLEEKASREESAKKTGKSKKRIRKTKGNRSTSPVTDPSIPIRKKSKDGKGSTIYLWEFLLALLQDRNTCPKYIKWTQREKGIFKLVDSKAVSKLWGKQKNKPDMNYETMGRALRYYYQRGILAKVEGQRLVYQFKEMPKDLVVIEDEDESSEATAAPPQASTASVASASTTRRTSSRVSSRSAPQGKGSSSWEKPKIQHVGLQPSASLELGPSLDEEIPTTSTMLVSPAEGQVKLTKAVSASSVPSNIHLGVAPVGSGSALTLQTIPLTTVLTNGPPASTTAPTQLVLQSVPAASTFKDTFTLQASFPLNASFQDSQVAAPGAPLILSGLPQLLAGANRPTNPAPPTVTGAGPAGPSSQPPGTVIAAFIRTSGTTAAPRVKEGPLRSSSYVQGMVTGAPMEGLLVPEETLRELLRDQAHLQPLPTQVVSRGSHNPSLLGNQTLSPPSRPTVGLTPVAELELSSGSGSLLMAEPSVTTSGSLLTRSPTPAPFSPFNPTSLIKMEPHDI
Sequence of ETV1 (P50549 whole entry): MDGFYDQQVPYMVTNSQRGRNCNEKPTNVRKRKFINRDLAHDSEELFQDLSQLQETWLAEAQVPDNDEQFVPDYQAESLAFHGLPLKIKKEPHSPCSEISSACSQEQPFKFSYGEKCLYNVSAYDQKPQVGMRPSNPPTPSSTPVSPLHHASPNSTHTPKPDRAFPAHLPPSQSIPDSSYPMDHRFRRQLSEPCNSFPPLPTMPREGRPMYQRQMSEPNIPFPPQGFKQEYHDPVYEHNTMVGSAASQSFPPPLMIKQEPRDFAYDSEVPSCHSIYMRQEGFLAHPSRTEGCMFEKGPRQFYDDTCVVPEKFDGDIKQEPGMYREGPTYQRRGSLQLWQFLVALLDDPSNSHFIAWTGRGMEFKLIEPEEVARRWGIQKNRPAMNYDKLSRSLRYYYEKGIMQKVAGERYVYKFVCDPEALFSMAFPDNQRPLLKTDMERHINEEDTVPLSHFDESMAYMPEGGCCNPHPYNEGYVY
Sequence of HSF1 (Q00613 whole entry): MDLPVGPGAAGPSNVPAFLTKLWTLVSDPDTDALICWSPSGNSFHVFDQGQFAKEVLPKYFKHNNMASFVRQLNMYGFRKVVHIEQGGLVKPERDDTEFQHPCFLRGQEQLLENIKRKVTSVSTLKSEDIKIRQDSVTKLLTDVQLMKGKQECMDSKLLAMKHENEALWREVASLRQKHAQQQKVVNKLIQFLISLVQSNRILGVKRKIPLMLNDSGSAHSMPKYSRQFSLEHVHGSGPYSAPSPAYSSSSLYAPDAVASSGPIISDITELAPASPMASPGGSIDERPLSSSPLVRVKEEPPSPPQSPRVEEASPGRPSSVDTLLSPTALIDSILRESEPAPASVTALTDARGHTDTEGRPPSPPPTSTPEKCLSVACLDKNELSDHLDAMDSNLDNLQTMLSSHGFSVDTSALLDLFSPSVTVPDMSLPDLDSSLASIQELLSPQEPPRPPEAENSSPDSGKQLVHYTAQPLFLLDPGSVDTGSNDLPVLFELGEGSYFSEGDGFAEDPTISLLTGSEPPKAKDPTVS

As for CTCGGT, the binding signal in assay [1] is 1.12 fold enrichment (6-mer frequency, TF over GST control); in assay [2] it was 1.09 fold enrichment (6-mer frequency, TF over GST control); in assay [3], 1.04 fold enrichment (6-mer frequency, TF over GST control); in [4], 1.17 fold enrichment (6-mer frequency, TF over GST control); in assay [5], 1.07 fold enrichment (6-mer frequency, TF over GST control); in assay [6], 1.1 fold enrichment (6-mer frequency, TF over GST control). Besides, the binding signal in assay [7] is 1.21 fold enrichment (6-mer frequency, TF over GST control); in [8] it was 1.01 fold enrichment (6-mer frequency, TF over GST control); in [9], 1.1 fold enrichment (6-mer frequency, TF over GST control); in assay [10] it was 1.04 fold enrichment (6-mer frequency, TF over GST control); in assay [11] it was 1.06 fold enrichment (6-mer frequency, TF over GST control); in assay [12] it was 1.09 fold enrichment (6-mer frequency, TF over GST control). In addition, the binding signal was 1.12 fold enrichment (6-mer frequency, TF over GST control) in [13]; 1.19 fold enrichment (6-mer frequency, TF over GST control) in assay [14]; 1.16 fold enrichment (6-mer frequency, TF over GST control) in assay [15]; 1.15 fold enrichment (6-mer frequency, TF over GST control) in assay [16].
